We go through 39 compounds from PubChem BioAssay (NCATS).

The structures appear in SMILES notation. Inconclusive results are not listed. Unmarked numbers belong to inactive results. Active and inactive are the calls of the source. The call rests on the fitted dose curve; in most records, active means well fitted curve in the direction sought with a large enough effect; inconclusive means small, poorly fitted or top-dose-only effect, or another doubt; inactive means no such curve, though single readings can be large; an effect the other way counts as inactive or inconclusive.
On the % scale 0 is the no-effect control and ±100 the full control effect; potency means the concentration at half of the fitted maximal effect.

Sequence of Rap guanine nucleotide exchange factor 4 (Homo sapiens) (Q8WZA2 whole entry, looked up): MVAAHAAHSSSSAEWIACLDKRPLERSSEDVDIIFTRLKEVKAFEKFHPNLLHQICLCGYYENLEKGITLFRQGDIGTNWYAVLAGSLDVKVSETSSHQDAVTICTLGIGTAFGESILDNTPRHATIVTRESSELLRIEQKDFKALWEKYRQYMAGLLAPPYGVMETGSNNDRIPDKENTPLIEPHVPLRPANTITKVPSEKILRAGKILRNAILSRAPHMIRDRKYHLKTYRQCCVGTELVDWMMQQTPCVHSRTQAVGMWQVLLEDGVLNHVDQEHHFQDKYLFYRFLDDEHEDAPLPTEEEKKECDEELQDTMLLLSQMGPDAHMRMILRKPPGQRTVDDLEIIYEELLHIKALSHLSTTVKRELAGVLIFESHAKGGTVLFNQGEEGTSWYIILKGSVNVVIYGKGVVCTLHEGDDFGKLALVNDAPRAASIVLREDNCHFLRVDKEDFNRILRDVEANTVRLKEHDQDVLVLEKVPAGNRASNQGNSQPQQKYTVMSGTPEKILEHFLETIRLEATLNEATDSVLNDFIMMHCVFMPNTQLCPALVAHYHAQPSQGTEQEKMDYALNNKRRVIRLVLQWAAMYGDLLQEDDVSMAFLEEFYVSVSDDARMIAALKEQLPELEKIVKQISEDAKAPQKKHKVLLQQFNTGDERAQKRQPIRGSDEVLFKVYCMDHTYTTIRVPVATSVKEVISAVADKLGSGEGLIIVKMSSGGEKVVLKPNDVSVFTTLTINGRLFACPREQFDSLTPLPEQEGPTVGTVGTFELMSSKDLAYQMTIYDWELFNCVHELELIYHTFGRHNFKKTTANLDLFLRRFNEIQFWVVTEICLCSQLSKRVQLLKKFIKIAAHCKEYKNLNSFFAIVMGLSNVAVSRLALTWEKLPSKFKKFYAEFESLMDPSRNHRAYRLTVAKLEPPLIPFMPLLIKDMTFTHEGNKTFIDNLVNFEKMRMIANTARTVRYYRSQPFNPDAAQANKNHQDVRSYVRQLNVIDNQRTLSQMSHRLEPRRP

The first test concerns the target Rap guanine nucleotide exchange factor 4 (Homo sapiens) (UniProt Q8WZA2). As to the kind of experiment: Confirmatory qHTS for agonist of cAMP-regulated guanine nucleotide exchange factor 4 (EPAC2) (AID 1645884).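 Further: nucleotide exchange releases bodipy-GDP from Rap1 and this lowers its fluorescence; nearly all actives have a fitted effect of over 65% in size.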 As to conditions: EPAC2 GEF activity, Rap1B-BODIPY-GDP fluorescence; series mostly up to 154 µM; activation: at the top concentration. For orientation: Quantitative high-throughput screening tests each substance at several concentrations.
Consider `COc1ccc(N2CCN(C(c3ccccc3F)c3sc4nc(-c5ccco5)nn4c3O)CC2)cc1` (stereo not drawn), for which the “activation” value was 9.27% [at 83.8 µM, percent relative to cAMP agonist control].

Regarding `Nc1c(C(=O)Nc2ccc3c(c2)OCCO3)nnn1Cc1cccc(Br)c1`, the activation is 11.4% [at 17.1 µM, percent relative to cAMP agonist control].

As to `CC1(c2ccccc2)CC(C)(C)N2C(=O)Cc3cccc1c32` (stereo not drawn), the “activation” value is 26.2%.

For `COc1ccc(-n2ccn(Cc3ccccc3Cl)c(=O)c2=O)cc1OC`, the “activation” value is 11.8% [at 83.8 µM, percent relative to cAMP agonist control].

On to `Clc1ccc(CSc2nncn3c2cc2occc23)cc1`, for which the “activation” value is 2.2% [at 83.8 µM, percent relative to cAMP agonist control].

For the compound `O=c1nc2s/c(=C\c3ccc(-c4ccccc4[N+](=O)[O-])o3)c(=O)n2nc1-c1ccccc1`, the “activation” value was -3.53%.

As to `O=C1C(c2ccccc2)=[N+]([O-])c2ccccc21`, the “activation” value is 4.4%.

With `C[C@H](c1ccccc1)N1C[C@@H](COCc2ccccc2)Oc2cc(N3CC[C@@H](O)C3)ccc2S1(=O)=O`, the “activation” value was 10.2%.

With `O=C(OCc1ccc([N+](=O)[O-])cc1)c1cc(=O)c2ccccc2o1`, the “activation” value was -6.81%.

On to `Cc1c(Cl)cccc1NC(=O)CN(CCc1ccccc1)S(=O)(=O)c1ccccc1`, for which the “activation” value is -19.3% [at 83.8 µM, percent relative to cAMP agonist control].

Consider `Cc1ccc2cc(CN(Cc3ccco3)C(=O)c3ccco3)c3nnnn3c2c1`, for which the “activation” value is -17%.

Consider `C=CCSc1nc(-c2ccc(OC)cc2)c(C#N)c(=O)n1CC=C`, for which the activation was 1.63% [at 17.1 µM, percent relative to cAMP agonist control].

For `CCc1ccccc1Oc1nc(NC(C)C)nc2ccsc12`, the activation is 7.29% [at 17.1 µM, percent relative to cAMP agonist control].

Regarding `CCN(CC(=O)Nc1c(F)cccc1F)C(=O)CCc1nc2sc3c(c2c(=O)[nH]1)CCCC3`, the “activation” value is -2.81%.

Take `N#C/C(=C/c1ccc(O)c(O)c1)c1nc2ccccc2[nH]1`: the “activation” value is 1.57%.

As to `COc1ccc(NC(=O)COc2ccccc2C#N)c(S(=O)(=O)N2CCCCC2)c1`, the “activation” value is 52.7%.

Regarding `CSc1nc2c(c(C(F)(F)F)n1)CC(C)CC2` (stereo not drawn), the “activation” value was -14.2%.

Turning to `CCSc1nnc(NC(=O)C2CCN(S(=O)(=O)c3ccccc3C(F)(F)F)CC2)s1`, the “activation” value was 1.21%.

In the case of `COc1ccc(C(=O)c2ccccc2)c2c(O)ccc(C(=O)c3ccccc3)c12`, the “activation” value is 18.9%.

In the case of `CC(Oc1ccc(-c2nnco2)cc1)C(=O)N1CCOCC1` (stereo not drawn), the “activation” value was 3.12%.

With `CCN(CC)S(=O)(=O)c1cccc(-c2nnc(SCC(N)=O)n2C)c1`, the “activation” value was 1.04%.

As for `Cc1ccc(NC(=O)Cn2nc(C)c3nn(-c4ccc(Cl)cc4)c(C)c3c2=O)cc1F`, the “activation” value is -16.1% [at 83.8 µM, percent relative to cAMP agonist control].

In the case of `COc1ccc(-c2n[nH]c3c2C(c2ccc(Cl)cc2Cl)NC3=O)cc1` (stereo not drawn), the “activation” value was 8.29% [at 83.8 µM, percent relative to cAMP agonist control].

As for `CCCc1cc(C(=O)Nc2ccccc2C(=O)OC)no1`, the “activation” value was -5.22%.

As to `CC1=C(C(=O)OC2CCCC2)C(c2c(Cl)cccc2Cl)CC(=O)N1` (stereo not drawn), the “activation” value was -4.85% [at 83.8 µM, percent relative to cAMP agonist control].

On to `O=C(CCN1C(=O)/C(=C/c2cccs2)SC1=S)Nc1ccc(C(=O)O)c(O)c1`, for which the activation is 0.91% [at 17.1 µM, percent relative to cAMP agonist control].

Turning to `Cc1ccc(OCCn2cccn2)c(C)c1`, the “activation” value is -0.89%.

Consider `CCOC(=O)[C@@H](NC(=O)/C=C/[C@H]1O[C@@H](n2cc(C)c(=O)[nH]c2=O)C[C@@H]1O)C(C)C`, for which the “activation” value is 12.1%.

In the case of `Cc1c(NC(=O)/C=C/c2cn(-c3ccccc3)nc2-c2ccccc2)c(=O)n(-c2ccccc2)n1C`, the activation was 0% [at 17.1 µM, percent relative to cAMP agonist control].

For the compound `CSc1nc(N2CCOCC2)c2c3c(sc2n1)CCC3`, the “activation” value is 14.5%.

In the case of `COCC(=O)Oc1c(Sc2ccc(C)cc2)c(C)nn1C(C)(C)C`, the “activation” value is 7.37% [at 83.8 µM, percent relative to cAMP agonist control].

`COc1ccc(S(=O)(=O)N2CCC[C@H]2C(=O)N2CCC[C@H]2C(=O)NCc2ccccc2)cc1C`: the activation is 4.41% [at 17.1 µM, percent relative to cAMP agonist control].

On to `CCc1nn2c(-c3ccccc3OC)ccnc2c1-c1ccccc1`, for which the “activation” value was -8.17% [at 83.8 µM, percent relative to cAMP agonist control].

As for `CC1(C)CC(=O)C=C(c2ccc(F)cc2OCc2ccccc2)C1`, the “activation” value is -17.4%.

`Oc1ccc(-c2c(-c3ccsc3)sc3ccccc23)cc1`: the activation was 2.53% [at 17.1 µM, percent relative to cAMP agonist control].

Consider `N#Cc1cc2c(=O)n3ccccc3nc2n(-c2nnc(SCc3ccccc3Cl)s2)c1=O`, for which the “activation” value was 0% [at 83.8 µM, percent relative to cAMP agonist control].

For `O=C1CNC(=O)c2c(nc3n2CCC3)N1`, the “activation” value was 8.27%.

`COC(CNC(=O)c1ccc2c3c(onc13)-c1ccccc1C2=O)OC`: the Potency was 100 µM (active).

Regarding `CCCn1c(CN2CCN(C(=O)c3ccco3)CC2)nc2c1c(=O)n(C)c(=O)n2C`, the “activation” value was 3.58%.

For a further test the target is unchanged. Put plainly: Confirmatory qHTS for antagonist of cAMP-regulated guanine nucleotide exchange factor 4 (EPAC2) (AID 1645885). Further: nearly all actives have a fitted effect of over 25% in size. As to conditions: EPAC2 Rap1B-BODIPY-GDP exchange fluorescence, biochemical; series mostly up to 12.7 µM; activity change, negative = inhibition: at the top concentration.
`COc1ccc(N2CCN(C(c3ccccc3F)c3sc4nc(-c5ccco5)nn4c3O)CC2)cc1` (stereo not drawn): the “activity change, negative = inhibition” value is -2.25%.

As for `Nc1c(C(=O)Nc2ccc3c(c2)OCCO3)nnn1Cc1cccc(Br)c1`, the “activity change, negative = inhibition” value was -2.13%.

For the compound `CC1(c2ccccc2)CC(C)(C)N2C(=O)Cc3cccc1c32` (stereo not drawn), the Potency is 33.8 µM (active).

Consider `COc1ccc(-n2ccn(Cc3ccccc3Cl)c(=O)c2=O)cc1OC`, for which the “activity change, negative = inhibition” value was -8.14%.

For the compound `Clc1ccc(CSc2nncn3c2cc2occc23)cc1`, the “activity change, negative = inhibition” value is 21.4%.

In the case of `O=c1nc2s/c(=C\c3ccc(-c4ccccc4[N+](=O)[O-])o3)c(=O)n2nc1-c1ccccc1`, the “activity change, negative = inhibition” value is 7.01% [at 114 µM].

For `O=C1C(c2ccccc2)=[N+]([O-])c2ccccc21`, the “activity change, negative = inhibition” value was 45.3% [at 114 µM].

For the compound `C[C@H](c1ccccc1)N1C[C@@H](COCc2ccccc2)Oc2cc(N3CC[C@@H](O)C3)ccc2S1(=O)=O`, the “activity change, negative = inhibition” value is 57.1% [at 114 µM].

Regarding `O=C(OCc1ccc([N+](=O)[O-])cc1)c1cc(=O)c2ccccc2o1`, the “activity change, negative = inhibition” value was -8.75% [at 114 µM].

With `Cc1c(Cl)cccc1NC(=O)CN(CCc1ccccc1)S(=O)(=O)c1ccccc1`, the “activity change, negative = inhibition” value is -7.01%.

`Cc1ccc2cc(CN(Cc3ccco3)C(=O)c3ccco3)c3nnnn3c2c1`: the Potency is 75.7 µM (active).

As for `C=CCSc1nc(-c2ccc(OC)cc2)c(C#N)c(=O)n1CC=C`, the “activity change, negative = inhibition” value is -12.9%.

With `CCc1ccccc1Oc1nc(NC(C)C)nc2ccsc12`, the “activity change, negative = inhibition” value is -7.88%.

As for `CCN(CC(=O)Nc1c(F)cccc1F)C(=O)CCc1nc2sc3c(c2c(=O)[nH]1)CCCC3`, the “activity change, negative = inhibition” value is -13.6% [at 114 µM].

With `N#C/C(=C/c1ccc(O)c(O)c1)c1nc2ccccc2[nH]1`, the “activity change, negative = inhibition” value was -6.26% [at 114 µM].

Consider `COc1ccc(NC(=O)COc2ccccc2C#N)c(S(=O)(=O)N2CCCCC2)c1`, for which the “activity change, negative = inhibition” value was -10.4% [at 114 µM].

Take `CSc1nc2c(c(C(F)(F)F)n1)CC(C)CC2` (stereo not drawn): the “activity change, negative = inhibition” value was 71.3% [at 114 µM].

In the case of `CCSc1nnc(NC(=O)C2CCN(S(=O)(=O)c3ccccc3C(F)(F)F)CC2)s1`, the “activity change, negative = inhibition” value was 32.8% [at 114 µM].

Turning to `COc1ccc(C(=O)c2ccccc2)c2c(O)ccc(C(=O)c3ccccc3)c12`, the “outcome” value is “inactive; activator; fitted 21.3313 uM”.

As to `CC(Oc1ccc(-c2nnco2)cc1)C(=O)N1CCOCC1` (stereo not drawn), the result was inactive.

With `CCN(CC)S(=O)(=O)c1cccc(-c2nnc(SCC(N)=O)n2C)c1`, the “activity change, negative = inhibition” value is -4.64% [at 114 µM].

In the case of `Cc1ccc(NC(=O)Cn2nc(C)c3nn(-c4ccc(Cl)cc4)c(C)c3c2=O)cc1F`, the “activity change, negative = inhibition” value was -3.05%.

With `COc1ccc(-c2n[nH]c3c2C(c2ccc(Cl)cc2Cl)NC3=O)cc1` (stereo not drawn), the “activity change, negative = inhibition” value was 16.1%.

Regarding `CCCc1cc(C(=O)Nc2ccccc2C(=O)OC)no1`, the “activity change, negative = inhibition” value is 36.4% [at 114 µM].

For `CC1=C(C(=O)OC2CCCC2)C(c2c(Cl)cccc2Cl)CC(=O)N1` (stereo not drawn), the “activity change, negative = inhibition” value is 4%.

Regarding `O=C(CCN1C(=O)/C(=C/c2cccs2)SC1=S)Nc1ccc(C(=O)O)c(O)c1`, the “activity change, negative = inhibition” value is 22.7%.

For `Cc1ccc(OCCn2cccn2)c(C)c1`, the “activity change, negative = inhibition” value is 3.42% [at 114 µM].

For `CCOC(=O)[C@@H](NC(=O)/C=C/[C@H]1O[C@@H](n2cc(C)c(=O)[nH]c2=O)C[C@@H]1O)C(C)C`, the “activity change, negative = inhibition” value was 13% [at 114 µM].

With `Cc1c(NC(=O)/C=C/c2cn(-c3ccccc3)nc2-c2ccccc2)c(=O)n(-c2ccccc2)n1C`, the “activity change, negative = inhibition” value was -16.6%.

Take `CSc1nc(N2CCOCC2)c2c3c(sc2n1)CCC3`: the result was inactive.

As to `COCC(=O)Oc1c(Sc2ccc(C)cc2)c(C)nn1C(C)(C)C`, the “activity change, negative = inhibition” value was 10.6%.

As for `COc1ccc(S(=O)(=O)N2CCC[C@H]2C(=O)N2CCC[C@H]2C(=O)NCc2ccccc2)cc1C`, the “activity change, negative = inhibition” value is -21.2%.

As to `CCc1nn2c(-c3ccccc3OC)ccnc2c1-c1ccccc1`, the outcome was “inactive [at 12.7 µM]”.

As to `CC1(C)CC(=O)C=C(c2ccc(F)cc2OCc2ccccc2)C1`, the call was inactive.

In the case of `Oc1ccc(-c2c(-c3ccsc3)sc3ccccc23)cc1`, the “activity change, negative = inhibition” value is -13%.

For the compound `N#Cc1cc2c(=O)n3ccccc3nc2n(-c2nnc(SCc3ccccc3Cl)s2)c1=O`, the “activity change, negative = inhibition” value was -12.4%.

In the case of `O=C1CNC(=O)c2c(nc3n2CCC3)N1`, the “activity change, negative = inhibition” value is -2.48% [at 114 µM].

As to `COC(CNC(=O)c1ccc2c3c(onc13)-c1ccccc1C2=O)OC`, the “activity change, negative = inhibition” value was 119% [at 114 µM].

As to `CCCn1c(CN2CCN(C(=O)c3ccco3)CC2)nc2c1c(=O)n(C)c(=O)n2C`, the Potency is 10.7 µM (active).
